Whole data set: some 33,000 sequences, median “e-score” near -0.05, cut for the highest 2% near 0.38. Shown is part of a subset that was picked to be rich in the highest values.

In the experiment the target is T1, SIX1-Q177R homeodomain (human, UniProt Q15475 108-198, Q177R).
T1 sequence: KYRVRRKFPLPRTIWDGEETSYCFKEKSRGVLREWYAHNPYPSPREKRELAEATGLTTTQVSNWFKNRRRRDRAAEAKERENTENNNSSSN
As to the kind of experiment: universal protein binding microarray; Universal all-10-mer PBM (8x60K, AMADID 030236), 300 nM GST-tagged protein, Alexa Fluor 488 anti-GST; buffer, salt, pH and temperature not stated (as in Berger); high values mean tight binding. To be noted: protein: ivt; tags: N-terminal GST; dsDNA, one strand shown. In outline: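 Duplicate protein binding microarrays (universal 'all 10-mer', 8×60K format) were incubated with GST-tagged homeodomains at 300 nM final concentration. Binding was quantified as 8-mer E-scores with the Universal PBM Analysis Suite.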
As for CCACCTTC, the binding signal worked out at 0.19 ± 0.00382 E-score.
For the sequence GACACGTA, the binding signal was determined as 0.39 ± 0.0131 E-score.
With CGGGACAC, the binding signal is 0.42 ± 0.00537 E-score.
As for CCACCCCA, the binding signal was 0.267 ± 0.0424 E-score.
The same measure for CCTATCAC: 0.173 ± 0.0477 E-score.
The same measure for GTGTGCGA: 0.173 ± 0.0312 E-score; for CCTACTCC: 0.179 ± 0.0115 E-score; for CTGTGCAC: 0.216 ± 0.0216 E-score.
Turning to AGTGTGTA, the binding signal came to 0.285 ± 0.00827 E-score.
CGGAGTTA: the binding signal is 0.253 ± 0.0116 E-score.
For the sequence AATTGGGG, the binding signal was 0.17 ± 0.027 E-score.
As for AGGTACTA, the binding signal turned out to be 0.1967 ± 0.000601 E-score.
With ATGCACCC, the binding signal was determined as 0.19 ± 0.0233 E-score.
For the sequence CACCATAA, the binding signal came out at 0.303 ± 0.015 E-score.
As for ACACGCTA, the figure is 0.383 ± 0.0134 E-score; as for AGATGACA, 0.1652 ± 0.000311 E-score; as for ATCACCCC, 0.204 ± 0.0194 E-score.
For the sequence TACACCAA, the binding signal was 0.4751 ± 0.00401 E-score.
CGGAGTGA: the binding signal is 0.216 ± 0.008 E-score.
As for GGGTGCCA, the figure is 0.2 ± 0.0639 E-score.
CACCCCTC: the binding signal was found to be 0.3928 ± 0.00375 E-score.
Consider ACTCAACA, for which the binding signal was determined as 0.172 ± 0.00693 E-score.
Consider GAGGTGTA, for which the binding signal was 0.466 ± 0.00775 E-score.
The same measure for CTACACGA: 0.388 ± 0.00636 E-score.
In the case of ACTATACA, the binding signal was determined as 0.238 ± 0.0193 E-score.
On to AGTGTTGG, for which the binding signal turned out to be 0.3564 ± 0.000735 E-score.
As for CCCCCCGC, the figure is 0.248 ± 0.0302 E-score; as for GTCTACAC, 0.42 ± 0.0105 E-score; as for CCCTGCAC, 0.178 ± 0.0222 E-score.
Turning to ACAGAGTG, the binding signal came out at 0.184 ± 0.0479 E-score.
On to GGACCCCC, for which the binding signal was determined as 0.26 ± 0.0595 E-score.
Consider CACCTCCA, for which the binding signal was determined as 0.293 ± 0.0179 E-score.
In the case of ATGTAACA, the binding signal was 0.2716 ± 0.000905 E-score.
The same measure for TGTGTGAA: 0.187 ± 0.0245 E-score; for GAGACACC: 0.462 ± 0.0147 E-score.
On to CCGTGTGC, for which the binding signal was 0.215 ± 0.0507 E-score.
CACTCCCA: the binding signal was found to be 0.273 ± 0.0105 E-score.
CCCCTGAC: the binding signal was determined as 0.271 ± 0.0456 E-score.
Consider CCCGCCGG, for which the binding signal stood at 0.245 ± 0.0587 E-score.
Turning to AAGTGTGG, the binding signal is 0.169 ± 0.00659 E-score.
In the case of GAAACACC, the binding signal stood at 0.4545 ± 0.000905 E-score.
Regarding CACCCATA, the binding signal stood at 0.301 ± 0.0276 E-score.
Consider CCGGACGA, for which the binding signal was 0.185 ± 0.0376 E-score.
As for CCCACCCC, the figure is 0.304 ± 0.0356 E-score; as for AGCACCCG, 0.262 ± 0.00343 E-score; as for AGCAACAC, 0.361 ± 0.00441 E-score.
As for CAGCTACA, the figure is 0.191 ± 0.0188 E-score; as for GGCGAGAC, 0.168 ± 0.0212 E-score; as for CCACTTGC, 0.163 ± 0.00866 E-score.
Turning to GGGATACA, the binding signal came out at 0.234 ± 0.00449 E-score.
CACCCCGG: the binding signal was 0.338 ± 0.0167 E-score.
The same measure for ACCCCGTG: 0.356 ± 0.0239 E-score; for GTGTCAGA: 0.4533 ± 0.00139 E-score.
Regarding AGAGACAC, the binding signal worked out at 0.411 ± 0.00648 E-score.
For GAAGTGTA, the binding signal came to 0.368 ± 0.0537 E-score.
As for ATCCCCTC, the binding signal turned out to be 0.196 ± 0.00519 E-score.
Regarding TACCCGGA, the binding signal turned out to be 0.247 ± 0.00272 E-score.
For GATCCACA, the binding signal amounted to 0.157 ± 0.00291 E-score.
For CCCTAGTA, the binding signal is 0.18 ± 0.00712 E-score.
As to ACACTTCG, the binding signal was found to be 0.327 ± 0.0333 E-score.
Regarding GCGGACAC, the binding signal amounted to 0.406 ± 0.0139 E-score.
Regarding GTGTTATA, the binding signal came out at 0.432 ± 0.0299 E-score.
On to GGGAACCC, for which the binding signal came out at 0.184 ± 0.0515 E-score.
As to AAAGTGTA, the binding signal was 0.36 ± 0.0454 E-score.
The same measure for GGTGACAC: 0.4718 ± 0.00406 E-score.
With AGATGGAG, the binding signal is 0.181 ± 0.00463 E-score.
As for CCCCCCCC, the figure is 0.188 ± 0.0377 E-score.
As for GGGGGATA, the figure is 0.2 ± 0.0198 E-score.
As for CCGACCAC, the figure is 0.192 ± 0.0175 E-score; as for ACTCCGCG, 0.22 ± 0.00707 E-score; as for ACTCCTCT, 0.174 ± 0.0278 E-score.
Regarding ACACAATC, the binding signal is 0.178 ± 0.0434 E-score.
As for CCTCGACA, the figure is 0.218 ± 0.00226 E-score.
Regarding CGGATCAG, the binding signal was determined as 0.174 ± 0.00822 E-score.
On to CCGTGTCA, for which the binding signal came to 0.465 ± 0.00781 E-score.
In the case of TGTCCACA, the binding signal worked out at 0.205 ± 0.0326 E-score.
For the sequence CTCGACAC, the binding signal was found to be 0.419 ± 0.0214 E-score.
Regarding CGGGGTTA, the binding signal stood at 0.22 ± 0.0181 E-score.
In the case of TAACACCA, the binding signal was 0.477 ± 0.00686 E-score.
The same measure for GAGACAAC: 0.1522 ± 0.00125 E-score; for ACCCGCTC: 0.227 ± 0.00437 E-score.
As for ACTGTGCA, the figure is 0.195 ± 0.0266 E-score.
In the case of CACCCGAA, the binding signal stood at 0.276 ± 0.0248 E-score.

Source of the values: paper PMC10668032, “Altered binding affinity of SIX1-Q177R correlates with enhanced WNT5A and WNT pathway effector expression in Wilms tumor”.
